The values below come from PubChem BioAssay (Tox21).

SMILES strings stand for the structures. Inconclusive results are not listed. A call without a number means that no potency is given here. Some compounds were tested as several samples or in several runs, with calls that do not always agree. Active and inactive are the calls of the source. Calls come from the whole dose curve.
Potency is the fitted concentration of half-maximal effect.

Sequence of Thyrotropin receptor (Homo sapiens) (P16473 whole entry, looked up): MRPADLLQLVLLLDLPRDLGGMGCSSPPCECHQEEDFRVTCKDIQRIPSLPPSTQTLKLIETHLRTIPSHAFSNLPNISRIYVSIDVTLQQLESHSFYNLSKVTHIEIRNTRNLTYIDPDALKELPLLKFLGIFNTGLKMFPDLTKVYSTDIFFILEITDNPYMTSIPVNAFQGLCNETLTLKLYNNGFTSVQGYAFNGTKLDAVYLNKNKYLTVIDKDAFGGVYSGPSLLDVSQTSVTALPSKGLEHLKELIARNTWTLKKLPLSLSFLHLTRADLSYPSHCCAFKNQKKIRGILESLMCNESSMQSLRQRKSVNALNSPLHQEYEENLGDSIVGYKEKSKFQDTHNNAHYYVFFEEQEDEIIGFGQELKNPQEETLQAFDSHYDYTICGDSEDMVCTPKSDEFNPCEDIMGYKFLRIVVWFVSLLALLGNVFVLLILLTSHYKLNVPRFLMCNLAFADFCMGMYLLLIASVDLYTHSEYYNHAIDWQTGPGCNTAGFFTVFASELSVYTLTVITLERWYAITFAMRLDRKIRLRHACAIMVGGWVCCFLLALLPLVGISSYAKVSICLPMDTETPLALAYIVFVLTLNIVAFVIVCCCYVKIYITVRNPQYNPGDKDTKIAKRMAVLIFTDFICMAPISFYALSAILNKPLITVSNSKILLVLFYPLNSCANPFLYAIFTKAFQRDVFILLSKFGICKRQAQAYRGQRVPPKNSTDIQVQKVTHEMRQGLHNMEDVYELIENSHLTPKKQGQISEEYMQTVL

This test addresses Thyrotropin receptor (Homo sapiens) (UniProt P16473). In words: qHTS assay to identify small molecule agonists of the thyroid stimulating hormone receptor (TSHR) signaling pathway (AID 1224843). Note: nearly all actives have a fitted effect of over 45% in size. The following applies: TSHR-HEK293 cells, cAMP HTRF, agonist mode, 30 min; series mostly up to 92.4 µM; activation: at the top concentration. The text has this:
National Center for Advancing Translational Sciences [NCATS]
NIH Chemical Genomics Center [NCGC]
U.S. Environmental Protection Agency [EPA]
National Institutes of Environmental Health Sciences [NIEHS]
National Toxicology Program [NTP]
U.S. Food and Drug Administration [FDA]
TSHR is the receptor for thyrotropin (thyroid stimulating hormone or TSH), a member of the glycoprotein hormone family. TSH is released by the anterior pituitary gland and is the main regulator of thyroid gland growth and development. Upon binding circulating thyrotropin, a G-protein signal cascade activates adenylyl cyclase and […] cAMP concentration is increased. cAMP is a key second messenger involved extensively in cellular signal transduction pathways associated with the majority of G-protein coupled receptors (GPCRs). The activation of these GPCRs by neurotransmitters, lipids, nucleotides, peptides and hormones results in the activation or the inhibition of plasma membrane-bound adenylate cyclase through heterotrimeric G-proteins. A cell-based TSHR assay was used to screen the Tox21 10K library for compounds that can modulate TSHR in agonist mode.
Tox21 Assay Protocol Summary:
TSHR-Hek293 cells were dispensed at 800 cells/4uL/well in 1536-well white plates using a Multidrop dispenser. […] The plates were incubated at room temperature for 30 min. 2.5 ul/well of cAMP-d2 and 2.5ul/well of anti-cAMP-cryptate was added respectively into the assay plates using a Flying Reagent Dispenser. After 1 hr incubation at room temperature, the fluorescence intensity in the plates was measured using an Envision plate reader. Each test compound was measured at 15 concentrations and in triplicates.
(qHTS replaces the single test concentration by a dilution series.)
`CNC(=O)O/N=C/C(C)(C)SC`: the Potency result was “inactive”.

As to `Nc1ccc(N)cc1`, the Potency result was “inactive”.

Regarding `CN(C)NC(=O)CCC(=O)O`, the Potency result is “inactive”.

As to `CC(=O)/C=C/c1ccccc1`, the Potency entry was “inactive”.

For `Clc1cnc(Oc2ccc(Oc3ncc(Cl)cc3Cl)cc2)c(Cl)c1`, the Potency entry was “inactive”.

For `C[C@]12CC[C@H](O)CC1=CC[C@@H]1[C@@H]2CC[C@]2(C)C(=O)CC[C@@H]12`, the Potency result was “inactive”.

Take `Sc1ccccc1`: the Potency entry is “inactive”.

On to `OCCCCO`, for which the Potency entry was “inactive”.

Turning to `O=P1(NCCCl)OCCCN1CCCl` (stereo not given), the Potency entry is “inactive”.

Consider `CN(C)C(=O)Cl`, for which the Potency result was “inactive”.

For the molecule `CC[N+](=O)[O-]`, the Potency result was “inactive”.

`Oc1ccc(Cl)cc1`: the Potency entry was “inactive”.

`CNC(=O)O/N=C/C(C)(C)S(C)=O` (stereo not given): the Potency entry is “inactive”.

Regarding `CNC(=O)O/N=C(\SC)C(=O)N(C)C`, the Potency result is “inactive”.

Take `Cl/C=C/Cl`: the Potency entry was “inactive”.

Turning to `CCNc1nc(Cl)nc(NC(C)C)n1`, the “activation” value was 0.518% (inactive).

`O=C(O)CCCc1ccc(N(CCCl)CCCl)cc1`: the Potency result was “inactive”.

For `Cc1cccc(C)c1N`, the Potency result is “inactive”.

On to `CNC(=O)Oc1cccc2ccccc12`, for which the Potency entry is “inactive”.

Take `Cc1ccccc1N`: the Potency was 1.08 µM (active) and inactive.

For `Nc1nc(N)nc(NC2CC2)n1`, the Potency entry is “inactive”.

For `COP(=S)(OC)SCN1C(=O)c2ccccc2C1=O`, the Potency entry is “inactive”.

For `ClCCOCCCl`, the Potency result is “inactive”.

In the case of `O=C(O)C1C(C(=O)O)C2(Cl)C(Cl)=C(Cl)C1(Cl)C2(Cl)Cl` (stereo not given), the “activation” value is -1.69% (inactive).

As for `Cc1ccc(O)c(C)c1`, the Potency result was “inactive”.

`CCSC(=O)N1CCCCCC1`: the Potency result was “inactive”.

Regarding `C/C=C/c1ccc2c(c1)OCO2`, the Potency entry is “inactive”.

With `C[C@H]1C(=O)O[C@@H]2CCN3CC=C(COC(=O)[C@](C)(O)[C@]1(C)O)[C@H]23`, the Potency entry is “inactive”.

Take `CNCC(O)c1ccc(O)cc1` (stereo not given): the Potency result was “inactive”.

As for `CCOc1ccc(N)cc1`, the Potency result was “inactive”.

In the case of `Nc1ncc([N+](=O)[O-])s1`, the Potency result is “inactive”.

For the molecule `N#Cc1ccccn1`, the “activation” value is -7.79% (inactive).

On to `C=CC(=O)OCC(CC)CCCC` (stereo not given), for which the Potency result is “inactive”.

As for `OCC(O)CCl` (stereo not given), the Potency entry was “inactive”.

Consider `Cl[C@H]1OCCO[C@@H]1Cl`, for which the Potency entry was “inactive”.

Regarding `CC(C)c1cccc(C(C)C)c1O`, the Potency entry was “inactive”.

On to `OC[C@@H](O)[C@H]1O[C@@H]2O[C@H](C(Cl)(Cl)Cl)O[C@@H]2[C@H]1O`, for which the Potency result was “inactive”.

Consider `Cc1ccc(N)cc1`, for which the Potency result is “inactive”.

For `O=C(O)c1cc(Oc2ccc(C(F)(F)F)cc2Cl)ccc1[N+](=O)[O-]`, the Potency entry is “inactive”.

Turning to `C=C(C)C(=O)OCC(CC)CCCC` (stereo not given), the Potency result is “inactive”.
